Hits are enriched below; roughly 6.7% of the tested compounds scored in any of these assays.
T cruzi growth = T. cruzi proliferation inhibition. T. cruzi beta-gal in NIH3T3, GalScreen luminescence, 90 h. inhibition, % at 8.34 µM. hit rate 5.9% among 77,000;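 active means mean inhibition above about 93%, with at least 55% of replicates each passing it, limit read from the data, passing the limit was not always enough; inconclusive means only one of those two conditions holds; inactive means neither condition holds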
C diff growth = blocks growth of Clostridium difficile. hit rate 0.25% among 86,000. AID 1259249. Clostridium difficile clinical isolate growth, OD600, 24 h; hits give low values. growth activity, negative = inhibition, % at 16 µg/mL (by protocol);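 active means mean growth activity at or below -80% and every replicate also at or below -80%; inconclusive means mean at or below -80% but some replicate above -80%; inactive means mean growth activity above -80%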;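 further: 0% = DMSO wells and -100% = levofloxacin 16 µg/mL wells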
Pf Dd2 inh = inhibitors of Plasmodium falciparum Dd2 growth. AID 1159554. activity change, % at 10 µM. hit rate 2.3% among 94,000. P. falciparum Dd2 growth, SYBR Green, 72 h; hits give low values; in the data active means activity change below about -80%; inconclusive means no clear call, values can overlap the other calls
Starred values were filed as active, the others as inactive; ? = inconclusive; / = no result shown; ! = not active in a repeat.

SMILES | T cruzi growth | C diff growth | Pf Dd2 inh
COc1ccc(NC(=O)Nc2ccc3c(c2)C(=O)N([C@H](C)CO)C[C@H](C)[C@H](CN(C)Cc2ccc4c(c2)OCO4)OCCCC[C@@H](C)O3)cc1 | 90.8 | 8.5 | -15.1
C[C@@H]1CN([C@@H](C)CO)C(=O)c2cccc(NC(=O)c3ccc(-c4nccs4)cc3)c2O[C@@H]1CN(C)C(=O)Nc1cccc2ccccc12 | -100.4 | 5.5 | -86.3*
C[C@@H]1CN([C@@H](C)CO)C(=O)c2cc(NS(=O)(=O)c3cccs3)ccc2O[C@@H](C)CCCCO[C@H]1CN(C)C(=O)CCCN(C)C | -34.5 | 9.1 | 39.7
C[C@H](CO)N1C[C@H](C)[C@@H](CN(C)Cc2ccccc2)Oc2ncc(/C=C/c3ccccc3)cc2C1=O | 70.6 | 9.3 | -34.3
COc1ccccc1C#Cc1ccc([C@@H]2[C@@H](C#N)N(C(=O)C3CCCCC3)[C@@H]2CO)cc1 | / | -3.1 | -51.2
C[C@H]1CCCCO[C@H](CN(C)S(=O)(=O)c2ccc(Cl)cc2)[C@@H](C)CN([C@@H](C)CO)C(=O)c2cc(NC(=O)Nc3ccccc3)ccc2O1 | 88.2 | / | ?
C[C@H]1CN([C@@H](C)CO)C(=O)c2cc(NC(=O)c3ccncc3)ccc2O[C@@H]1CN(C)Cc1ccc(C(=O)Nc2ccccc2N)cc1 | / | 4.8 | -86.0*
C[C@H](CO)N1C[C@H](C)[C@H](CN(C)S(=O)(=O)c2ccc(F)cc2)Oc2ccc(NS(=O)(=O)c3ccc(Cl)cc3)cc2C1=O | 39.9 | 0.6 | -92.8*
O=C(C1CCC1)N1CCCCN2[C@H](CO)[C@@H](c3ccc(-c4cccc(F)c4)cc3)[C@H]2C1 | 37.4 | -18.3 | -0.5
COCC(=O)N1CCC2(CC1)CN(Cc1cc(F)ccc1F)[C@@H](CO)c1[nH]c3cc(OC)ccc3c12 | / | / | -53.5
C[C@@H]1CN([C@@H](C)CO)S(=O)(=O)c2ccc(C#Cc3ccccc3)cc2O[C@H]1CN(C)C(=O)Cc1ccccn1 | 71.8 | -18.9 | -84.5*
CCCC#Cc1cnc2c(c1)C(=O)N([C@H](C)CO)C[C@H](C)[C@@H](CN(C)S(=O)(=O)c1cccc(OC)c1)O2 | 88.9 | -2.2 | -57.1
C[C@@H]1CN([C@@H](C)CO)S(=O)(=O)c2ccc(-c3ccc(F)cc3)cc2O[C@H]1CN(C)C(=O)C1CCC1 | 84.7 | / | -54.2
COc1ccccc1NC(=O)N1CCCCN2[C@H](C1)[C@H](c1ccc(-c3cccc(C#N)c3)cc1)[C@@H]2CO | 82.0 | 6.6 | 10.6
O=C(C[C@@H]1C[C@@H]2c3cc(NC(=O)C4CCOCC4)ccc3O[C@@H]2[C@@H](CO)O1)NCc1cc(F)ccc1F | -54.2 | 7.7 | -0.9
CCC(=O)N1C[C@@H](C)[C@H](OC)CN(C)C(=O)c2cc(NC(=O)c3cnccn3)ccc2OC[C@@H]1C | 1.0 | -2.7 | 14.2
CN(C)C(=O)c1ccc(-c2ccc(C3[C@@H]4CN(S(=O)(=O)c5ccc(F)cc5)C[C@H]3N4)cc2)cc1 (some centres undefined) | / | -12.0 | -20.9
COc1ccc(CN2C[C@H](C)[C@H](OC)CN(C)C(=O)c3cc(NC(=O)c4nc5ccccc5s4)ccc3OC[C@@H]2C)cc1 | / | / | -83.4*
C[C@@H]1CCCCO[C@@H](CN(C)C)[C@H](C)CN([C@H](C)CO)C(=O)c2cc(NS(=O)(=O)c3cccs3)ccc2O1 | 56.2 | -7.2 | 61.1
COc1ccc(CN2[C@@H](CO)[C@@H]3c4ccccc4N(C(=O)CC(F)(F)F)C[C@@H]32)cc1 | 43.5 | 32.0 | -12.6
CCS(=O)(=O)N1CCCCN2[C@H](C1)[C@@H](c1ccc(-c3ccccc3)cc1)[C@@H]2CO | 68.1 | -3.3 | -42.4
CC(C)NC(=O)Nc1ccc2c(c1)CC(=O)N([C@H](C)CO)C[C@H](C)[C@@H](CN(C)C(=O)Nc1ccc3c(c1)OCO3)O2 | -21.5 | -6.6 | 18.5
C[C@@H]1CN([C@@H](C)CO)C(=O)c2cccc(NC(=O)c3ccc(-c4nccs4)cc3)c2O[C@@H]1CN(C)Cc1ccc(C(=O)Nc2ccccc2N)cc1 | 86.6 | 2.8 | -94.6*
O=C(C1CC1)N1C[C@@H]2N[C@H](C1)C2c1ccc(-c2cccc(F)c2)cc1 (some centres undefined) | / | 0.9 | -81.4*!
C[C@H](CO)N1C[C@H](C)[C@@H](CN(C)C(=O)Nc2ccc(F)cc2)Oc2c(NC(=O)CCCCCC(=O)Nc3ccccc3N)cccc2C1=O | / | -5.8 | -63.0
COc1ccccc1S(=O)(=O)N[C@H]1CC[C@@H](CCn2cc(C3CCCC3)nn2)O[C@@H]1CO | / | 13.7 | -92.7*

Source: PubChem BioAssay
